LYPLA2 inh: blocks human lysophospholipase 2, a PME1 counter-screen. O95372. recombinant LYPLA2, FP-Rh probe fluorescence polarization. inhibition, % at 5.9 µM. 320,000 tested, 0.38% active. AID 2177;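 active = inhibition above the screen-wide mean plus 3 SD, limit set per campaign, cut at about 26% in these data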;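 note: 0% = LYPLA2 with DMSO and 100% = wells lacking LYPLA2 enzyme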
LYPLA1 inh: LYPLA1 (human) inhibition in PME1 counter-screen | O75608 | 320,000 tested, 0.16% active | inhibition, % at 5.9 µM | recombinant LYPLA1, FP-Rh probe fluorescence polarization | AID 2174;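 active = inhibition above the mean of all tested compounds plus 3 SD, set per campaign, cut at about 14% in these data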;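 note: inhibitors block serine hydrolase probe labeling of LYPLA1 so polarization falls; 0% = enzyme with DMSO and 100% = wells lacking LYPLA1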
Target sequence (O75608 whole entry, looked up): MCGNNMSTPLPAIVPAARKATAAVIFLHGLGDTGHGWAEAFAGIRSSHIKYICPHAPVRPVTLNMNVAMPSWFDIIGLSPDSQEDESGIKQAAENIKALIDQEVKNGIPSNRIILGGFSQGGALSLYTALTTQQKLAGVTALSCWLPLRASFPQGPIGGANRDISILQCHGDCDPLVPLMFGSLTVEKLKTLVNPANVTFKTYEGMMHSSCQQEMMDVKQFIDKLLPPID
PAFAH1B2 FP inh: PAFAH1B2 (human) inhibition | P68402 | recombinant PAFAH1B2, FP-rhodamine activity probe, fluorescence polarization | inhibition, % at 3.39 µM | 340,000 tested, 1.2% active | AID 492953;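 active = inhibition above the mean of all tested compounds plus 3 SD, cut at about 24% in these data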;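 note: 0% = enzyme with DMSO and 100% = wells lacking PAFAH1B2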
Target sequence (P68402 whole entry, looked up): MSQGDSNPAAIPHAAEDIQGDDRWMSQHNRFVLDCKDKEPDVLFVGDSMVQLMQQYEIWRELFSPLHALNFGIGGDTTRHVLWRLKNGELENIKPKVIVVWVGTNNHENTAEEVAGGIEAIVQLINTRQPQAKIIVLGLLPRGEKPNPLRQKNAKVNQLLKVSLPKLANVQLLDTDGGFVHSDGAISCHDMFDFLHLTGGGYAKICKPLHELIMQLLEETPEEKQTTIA
pPAFAH inh: pPAFAH (human) enzyme inhibition. 330,000 tested, 1.5% active. AID 463082. inhibition, % at 3.39 µM. Q13093. recombinant pPAFAH, FP-rhodamine probe fluorescence polarization;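 active = inhibition above the mean inhibition across the screen plus 3 SD, cut at about 25% in these data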;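 note: inhibitors block binding of the rhodamine activity-based probe so polarization drops; 0% = enzyme with DMSO and 100% = wells lacking pPAFAH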
PAFAH2 FP inh: PAFAH2 (human) inhibition. recombinant PAFAH2, FP-rhodamine activity probe, fluorescence polarization. inhibition, % at 3.39 µM. 340,000 tested, 0.99% active. AID 492956;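 active = inhibition above the mean over all tested compounds plus 3 SD, cut at about 30% in these data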;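 note: inhibitors block probe labeling of enzyme so polarization drops; 0% = enzyme with DMSO and 100% = wells lacking PAFAH2 protein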
PAFAH1B3 inh: blocks human PAF acetylhydrolase 1B catalytic subunit 3; AID 492972; inhibition, % at 3.39 µM; Q15102; 340,000 tested, 0.28% active; recombinant PAFAH1B3, FP-rhodamine probe, fluorescence polarization;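 active = inhibition above the screen-wide average of all tested compounds plus 3 SD, cut at about 25% in these data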;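 note: 0% = enzyme with DMSO only and 100% = wells lacking PAFAH1B3 protein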
Target sequence (Q15102 whole entry, looked up): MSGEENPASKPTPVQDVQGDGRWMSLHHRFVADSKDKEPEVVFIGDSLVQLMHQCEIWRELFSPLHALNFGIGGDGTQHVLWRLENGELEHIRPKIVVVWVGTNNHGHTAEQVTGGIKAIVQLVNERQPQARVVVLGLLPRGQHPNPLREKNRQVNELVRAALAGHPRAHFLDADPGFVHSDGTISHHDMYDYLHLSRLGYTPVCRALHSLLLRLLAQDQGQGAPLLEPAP
* hit, by the source's call; / = no result given. In the library only some 2.9% were active in any assay of this set; here they are far more common.

SMILES | LYPLA2 inh | LYPLA1 inh | PAFAH1B2 FP inh | pPAFAH inh | PAFAH2 FP inh | PAFAH1B3 inh
CCOC(=O)c1[nH]c2ccc(F)cc2c1NC(=O)CN1CCc2cc(OC)c(OC)cc2C1 | -2.4 | -4.3 | / | 7.4 | / | /
N#CC1=C(N)S[C@H](C(=O)C23CC4CC(CC(C4)C2)C3)[C@H]1c1ccncc1 | 12.1 | 0.9 | 28.4* | -0.8 | 7.5 | 2.8
CCOC(=O)N1CCN(S(=O)(=O)c2ccc(C(=O)NNc3nc4c(C)cccc4s3)cc2)CC1 | 8.7 | 1.7 | 7.5 | 18.9 | -12.7 | 16.7
CCC(C)C(=O)Nc1nc(C)c(-c2csc(Nc3cc(OC)ccc3OC)n2)s1 (stereo unspecified) | -14.9 | -11.5 | 12.1 | 31.8* | -5.3 | 16.0
CCCc1cc(=O)oc2cc(C)c(CN3CCCC3)c(O)c12 | -11.5 | -2.6 | 1.8 | 24.6* | 22.7 | 8.3
Cn1cccc1CC(=O)NNC(=S)Nc1ccc(F)cc1 | -1.1 | 0.8 | 13.3 | 18.4 | 1.5 | -3.2
O=C(O)c1ccc(/C=N/Nc2ccc(S(=O)(=O)N3CCCC3)cc2[N+](=O)[O-])cc1 | 5.7 | 3.4 | 6.2 | 0.6 | 4.6 | 3.7
Cc1cnc(C(=O)OCC(=O)NC(=O)NC(C)C)cn1 | 7.0 | 4.0 | 3.5 | 2.6 | 5.4 | -5.0
C=CCNC(=O)c1ccc(CNS(=O)(=O)c2ccc(NC(C)=O)cc2)cc1 | 6.2 | -1.2 | 1.0 | -2.2 | -1.4 | 0.1
COc1ccc(N2CCN(c3oc(-c4ccco4)nc3C#N)CC2)cc1 | 22.1 | 9.8 | 3.3 | 16.2 | -5.6 | -4.1
Cc1ccccc1CS(=O)(=O)CCC(=O)N1CCN(c2ccc(N3CCOCC3)nn2)CC1 | -2.6 | -1.6 | 0.5 | 27.2* | 24.2 | 0.1
CC(C)CCNC(=O)C1CCN(S(=O)(=O)c2ccc3c(c2)CC(C)N3C(=O)C2CCC2)CC1 (stereo unspecified) | 3.6 | 8.4 | -4.9 | 5.0 | 8.2 | 5.3
CCN1CCN(CCCNC(=O)c2ccc3c(c2)NC(=O)/C(=C\c2cccc(C)c2)S3)CC1 | 1.6 | -3.1 | 11.5 | 14.2 | 5.5 | 6.8
Cc1cc(C)n2c(SCC(C)C)nnc2n1 | 0.2 | 1.4 | -1.8 | 1.9 | -2.8 | 7.4
COc1ccc(OC)c(Nc2nc(-c3sc(NC(=O)CC(C)C)nc3C)cs2)c1 | -8.3 | -12.4 | 8.3 | 30.4* | 2.9 | 10.1
Cc1ccc(NC2=C(Cl)C(=O)OC2OC(=O)c2ccccc2)c(C)c1 (stereo unspecified) | 8.0 | -4.0 | 4.0 | 6.5 | 4.3 | 2.2
N#CCCn1ccc(NC(=O)c2ccc(Cl)cc2)n1 | -0.7 | -0.8 | 2.4 | 3.0 | 7.7 | 16.3
Cc1ccc(-n2nc3c(=O)n(CCCC(=O)NCc4ccc(Cl)cc4)nc(C)c3c2C)cc1 | 1.5 | -3.3 | 10.6 | 1.7 | 1.9 | 6.7
CN(C)C(=N)c1n[nH]nc1SCc1ccccc1 | -3.2 | -1.5 | 1.6 | 0.3 | 2.6 | 6.8
COCCCNC(=O)c1cn(CCOC)c(=O)c2c1c1ccccc1n2C | -0.9 | -1.0 | 2.8 | 1.3 | 4.9 | 8.7
Cc1ccccc1C(=O)N1CCN(c2ccc(NC(=O)CSc3ccc(Cl)cc3)cc2)CC1 | 4.4 | -6.3 | 31.5* | 17.8 | -1.2 | 4.3
O=[N+]([O-])c1ccccc1N/N=C/c1c[nH]c2ccccc12 | 5.4 | -3.0 | 3.9 | 25.2* | 8.7 | 12.1
CCOc1cc(CNCCc2ccc(S(N)(=O)=O)cc2)ccc1OCc1ccc(Cl)cc1 | 1.8 | -4.8 | 28.3* | 0.5 | 1.4 | 2.5
O=c1cc(-c2ccc(O)c(O)c2)oc2cc(O)cc(O)c12 | -24.9 | -18.4 | 34.0* | 21.5 | 29.6 | 39.4*
CCCCC(=O)Nc1nc(C)c(-c2csc(Nc3cc(OC)ccc3OC)n2)s1 | 0.6 | -10.6 | 3.2 | 22.5 | 0.3 | 13.7
SMILES | LYPLA2 inh | LYPLA1 inh | PAFAH1B2 FP inh | pPAFAH inh | PAFAH2 FP inh | PAFAH1B3 inh
O=S(=O)(c1ccc(F)cc1)N1CCN(S(=O)(=O)c2cc(F)ccc2F)CC1 | 2.3 | 0.2 | 1.7 | 5.6 | 0.5 | 6.3
CCOC(=O)C1CCN(Cc2ccc(OC)c(OCc3ccccc3)c2)CC1 | 2.9 | -1.6 | 5.2 | 2.9 | -2.3 | 8.2
O=c1c2c(nc3n1CCCCC3)-c1ccccc1CC21CCCC1 | 3.3 | -1.3 | 27.8* | 1.8 | -1.2 | -0.7
COc1ccc(CNCC(O)COc2ccc(C(C)(C)c3ccccc3)cc2)cc1 (stereo unspecified) | -7.5 | -4.0 | 11.9 | 26.4* | 1.8 | -3.3
CSc1ccccc1OCc1cc(C(=O)N2CCSCC2)no1 | -1.6 | -1.3 | 3.6 | -3.3 | 11.8 | 2.7
Cc1ccc(S(=O)(=O)NCC(=O)N(CC(=O)NC2CCCC2)CC2CCCO2)cc1 (stereo unspecified) | -2.8 | -2.1 | 0.6 | -0.5 | -10.2 | 8.3
O=[N+]([O-])c1ccc(N/N=C/c2c[nH]c3ccccc23)cc1 | -9.9 | -15.3 | 7.3 | 16.9 | -4.6 | 9.7
COCCN(CC1CCCN(C2Cc3ccccc3C2)C1)C(=O)CCSC (stereo unspecified) | 4.7 | 2.5 | -2.3 | 2.1 | 18.5 | 9.0
O=C(O)c1ccccc1/C=N/Nc1ccc(S(=O)(=O)N2CCOCC2)cc1[N+](=O)[O-] | 4.7 | 5.0 | 9.1 | 3.3 | -1.2 | 5.7
CC(C)CC1=NN2C(=N)/C(=C\c3coc4ccccc4c3=O)C(=O)N=C2S1 | / | / | 0.9 | / | 4.1 | 6.9
NC(=O)NC(=O)COC(=O)c1ccc(OC(F)(F)F)cc1 | -2.5 | 1.7 | 0.4 | 3.5 | 4.9 | 5.7
O=C(COC(=O)c1ccc(O)cc1)Nc1ccc(Cl)cc1 | -0.9 | -2.1 | / | 27.3* | / | /
COc1ccc(-n2nc(C(=O)NCC(=O)N3CCN(C)CC3)c3ccccc3c2=O)cc1 | 8.0 | 2.1 | 4.7 | -0.2 | 10.9 | 4.4
OCCCNc1cc(-c2ccccc2)nc2cc(-c3ccc(F)cc3)nn12 | -7.2 | -6.9 | 26.2* | 3.6 | -10.1 | 5.5
COc1ccccc1NC(=O)c1sc2nc(N3CCOCC3)c3c(c2c1N)CCCC3 | 2.7 | 1.2 | 1.6 | 7.8 | 4.6 | 2.6
COc1ccccc1/C=C1\S/C(=N/NC(=O)c2cccc(Br)c2)NC1=O | 2.5 | -0.3 | 16.9 | 16.7 | 41.4* | 15.5
N#CCC(=O)Nc1ccc(C(=O)OCC(=O)Nc2ccc3ccccc3c2)cc1 | -46.0 | -29.3 | -25.6 | 32.6* | -1.8 | -31.3
CC(C)(C)c1ccc(C(=O)CC(Sc2ccc(Cl)cc2)C(=O)O)cc1 (stereo unspecified) | -2.1 | 2.8 | 83.4* | 3.0 | 39.5* | 1.2
O=C1C(=O)N(CCCc2ccccc2)c2ccccc21 | 1.2 | -2.2 | 8.7 | 26.8* | 1.8 | 0.6
O=C(NCCc1ccc(Cl)cc1)c1cc2ccccn2n1 | -0.7 | 0.7 | 30.0* | 0.0 | 1.2 | 6.2
Cc1ccccc1NC(=O)COC(=O)Cc1ccsc1 | 2.2 | 0.9 | 4.8 | 27.2* | 8.6 | 1.9
CN(C)CCCN1C(=O)c2cccc3c(Br)ccc(c23)C1=O | 11.5 | 4.8 | 7.4 | 0.0 | 13.1 | 9.0
Cn1c(=O)c2c(O)c(Cc3ccccc3)c(=O)n(C)c2n(C)c1=O | -3.2 | 1.9 | 7.3 | 2.2 | 4.4 | 3.3
CN1/C(=C\C(=O)COC(=O)Cn2nnc(-c3ccccc3)n2)C(C)(C)c2ccccc21 | -49.6 | -25.4 | -22.1 | -5.1 | -31.2 | -21.8
